Unmarked numbers belong to inactive results.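 The calls were made as follows: active = RAM network inhibition above 8.4% in each of two replicates, 3 SD over the compound average; inconclusive = above 8.4% inhibition in only one replicate; inactive = 8.4% inhibition or less in each replicate.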

This experiment can be described thus: RAM signaling pathway blockade in yeast – S. cerevisiae, Pdr1DBD-CYC8 efflux-inhibited sensitized strain, primary screen (AID 1298).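 Also: 0% = DMSO untreated cells without growth and 100% = 10 µM 1-NA-PP1 full growth; higher means more yeast growth rescued from 5-FOA killing.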 Particulars: S. cerevisiae cbk1-as DSE1-URA3 strain, 5-FOA growth OD615, 2 d; at 50 µM; active compounds read high.
With `CSc1ccc(S(=O)(=O)N2CCN(Cc3ccc4c(c3)OCO4)CC2)cc1`, the RAM network inhibition was 6.37%.
Then `Cc1ccc(F)c(NC(=O)C2CCCCC2C(=O)O)c1` (centres undefined), with 2.88%; and `CC(=O)c1sc(NC(=O)c2ccco2)nc1-c1ccccc1`, with 1.69%.
Then `CCn1c(C(C)NC(=O)Cc2ccccc2)nc2ccccc21` (centres undefined), with 4.91%; and `CCOC(=O)N1CCN(C(=O)Cn2ncc3ccccc32)CC1`, with 2.51%.
For `CCCCCn1c(CNC(=O)CCC)nc2ccccc21` the value was 0.64%; for `COc1ccc(-n2ncc3c(N4CCCCC4)ncnc32)cc1`, -1.99%; for `O=C(c1cccc(S(=O)(=O)N2CCCC2)c1)c1cccc(S(=O)(=O)N2CCCC2)c1`, 5.82%.
`CC(C)Cc1nnc(NC(=O)CCN2C(=O)c3ccccc3C2=O)s1`: the RAM network inhibition is 9.47%.
For `Cc1cc(C)c(S(=O)(=O)N2CCN(CCO)CC2)c(C)c1` the value was 2.45%; for `CCOC(=O)c1nn(-c2ccc3c(c2)CCN3C(C)=O)cc1O`, 3.05%.
For `CCN1CCN(C(c2ccccc2)c2sc3nc(C)nn3c2O)CC1` (centres undefined) the value was 5.66%.
In the case of `Cc1ccc(O)c(-c2cc(C(F)(F)C(F)F)nc(-c3ccccc3)n2)c1`, the RAM network inhibition was 7.06%.
For `COc1ccc(CN2CCCCC2C(=O)Nc2ccc(OC)c(OC)c2)cc1OC` (centres undefined) the value was 0.21%.
With `CCC(Sc1nncn1C)C(=O)Nc1nnc(-c2ccccc2Cl)s1` (centres undefined), the RAM network inhibition was 2.58%.
As to `COc1ccc(S(=O)(=O)NCC2CCC(C(=O)N3CCC4(CC3)OCCO4)CC2)cc1` (centres undefined), the RAM network inhibition was 2.29%.
Then `NC(=O)c1ccsc1NC(=O)c1ccco1`, with 1.1%; and `Cc1c(NC(=O)c2ccc3c(c2)OCO3)c(=O)n(-c2ccccc2)n1C`, with 2.71%; and `CCN1CCCC1CNC(=O)c1cc2c(-c3ccc(Cl)cc3)nn(C)c2s1` (centres undefined), with 8.33%.
Then `COc1cc(OC)c(Nc2cc(C)nc3nc(C)nn23)cc1Cl`, with -0.72%; and `O=C(O)COc1ccc2c(c1)OCCO2`, with -0.47%.
Then `COc1cc2c(C(=O)NCc3ccccn3)cn(CC(C)C)c(=O)c2cc1OC`, with 1.16%.
For the molecule `COc1cccc(N(CC(=O)Nc2cccc(F)c2)S(C)(=O)=O)c1`, the RAM network inhibition is 3.51%.
For `O=C(C1CCN(S(=O)(=O)c2cccc3cccnc23)CC1)N1CCN(C2CCCC2)CC1` the value was 0.11%.
Then `CCC(=O)N1C(C(=O)O)CSC1c1ccc(OC)cc1` (centres undefined), with 2.87%; and `c1ccc(OCCSc2ncnc3nc[nH]c23)cc1`, with 3.23%; and `Cc1onc(-c2ccccc2Cl)c1C(=O)NCc1ccc2c(c1)cc(C)n2C`, with 5.14%.
For `CN(C)c1nc(Oc2ccc(C(=O)OCC(=O)Nc3ccccc3)cc2)nc(N(C)C)n1` the value was 1.24%; for `Cc1c(/C=N/n2cnnc2)c2ccccc2n1C`, 4.77%.
`CCOC(=O)CSc1ccc2nnc(-c3ccccc3)n2n1`: the RAM network inhibition is 0.11%.
For `O=C(Oc1ccccc1)N1CCN(c2ccc(F)cc2)CC1` the value was 5.1%; for `Cc1cc(Nc2cccc(C)c2C)n2nc(C)nc2n1`, 3.39%; for `COc1ccc(N=C2SC(C(=O)O)CC(=O)N2C)cc1` (centres undefined), 3.61%.
Regarding `CC(CCc1ccccc1)C(=O)NO` (centres undefined), the RAM network inhibition was 1.5%.
Then `Cc1cc(=O)[nH]c(SCc2cc(Cl)ccc2OC(F)F)n1`, with 5.32%; and `COc1ccc(OC)c(S(=O)(=O)n2nc(-c3ccccc3)cc2N)c1`, with 1.93%.
For `O=C(NCc1cn2ccccc2n1)c1ccc(Br)o1` the value was 3.98%; for `COc1ccc(N2CCN(C(=O)c3ccc(CS(=O)(=O)c4ccc(OC)cc4)o3)CC2)cc1`, 4.78%.
Regarding `COc1ccc(OC)c(NC(=O)CSc2nnc(Cn3c(=O)sc4ccccc43)n2C)c1`, the RAM network inhibition was 3.22%.

The values above are taken from PubChem BioAssay.
